Assay results as given in publication PMC7862700, “An all-to-all approach to the identification of sequence-specific readers for epigenetic DNA modifications on cytosine”.

Legend:
Assay in all cases: DAPPL (digital affinity profiling via proximity ligation, sequencing); 10 mM Tris-HCl pH 7.5, 50 mM NaCl, 1 mM DTT, 4% glycerol, room temperature, 30 min; GST-TFs on glutathione beads, 16-mer random dsDNA library, 0.1% formaldehyde crosslink after washing; high values mean tight binding
[1] = molecular target: T1, FEV (Homo sapiens, UniProt Q99581 1-238); details: protein: recombinant; tags: N-terminal GST; dsDNA, one strand shown
T1 sequence: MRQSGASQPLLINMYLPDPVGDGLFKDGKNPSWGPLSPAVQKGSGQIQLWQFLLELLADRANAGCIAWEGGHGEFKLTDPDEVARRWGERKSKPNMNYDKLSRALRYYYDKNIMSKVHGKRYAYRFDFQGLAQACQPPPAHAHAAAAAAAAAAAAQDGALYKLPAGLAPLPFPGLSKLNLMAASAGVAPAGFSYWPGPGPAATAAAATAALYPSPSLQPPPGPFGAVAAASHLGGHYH
Procedure, shortened: (§1)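 Human transcription factors were made in yeast as GST fusions, captured on glutathione beads and barcoded with DNA. With a tag-only sample included, the pool was incubated with 200 nmole of a random double-stranded 16-mer DNA library in Tris/NaCl/DTT/glycerol buffer at room temperature for 30 min, then crosslinked with 0.1% formaldehyde after washing, ligated by proximity, amplified and sequenced. For binding signal, each hexamer's read frequency for a factor is divided by its frequency for the tag-only sample.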

[2] = molecular target: ETV5 (Homo sapiens, UniProt P41161 1-510); details: protein: recombinant; tags: N-terminal GST; dsDNA, one strand shown
Procedure, shortened: as §1

[3] = molecular target: HSF1 (Homo sapiens, UniProt Q00613 1-529); details: protein: recombinant; tags: N-terminal GST; chain copies: 3; dsDNA, one strand shown
Procedure, shortened: as §1

[4] = molecular target: T2, SPIC (Homo sapiens, UniProt Q8N5J4 1-248); details: protein: recombinant; tags: N-terminal GST; dsDNA, one strand shown
T2 sequence: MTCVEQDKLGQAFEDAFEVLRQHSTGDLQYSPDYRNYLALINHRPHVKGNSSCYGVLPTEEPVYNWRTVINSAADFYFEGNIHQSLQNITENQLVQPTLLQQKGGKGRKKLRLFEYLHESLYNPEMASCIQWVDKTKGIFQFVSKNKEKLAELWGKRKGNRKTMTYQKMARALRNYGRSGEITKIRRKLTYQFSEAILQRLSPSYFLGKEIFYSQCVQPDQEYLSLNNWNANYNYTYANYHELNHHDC
Procedure, shortened: as §1

[5] = molecular target: ELF4 (Homo sapiens, UniProt Q99607 1-663); details: protein: recombinant; tags: N-terminal GST; dsDNA, one strand shown
Procedure, shortened: as §1

[6] = molecular target: T3, ELK4 (Homo sapiens, UniProt P28324-2 1-405); details: protein: recombinant; tags: N-terminal GST; dsDNA, one strand shown
T3 sequence: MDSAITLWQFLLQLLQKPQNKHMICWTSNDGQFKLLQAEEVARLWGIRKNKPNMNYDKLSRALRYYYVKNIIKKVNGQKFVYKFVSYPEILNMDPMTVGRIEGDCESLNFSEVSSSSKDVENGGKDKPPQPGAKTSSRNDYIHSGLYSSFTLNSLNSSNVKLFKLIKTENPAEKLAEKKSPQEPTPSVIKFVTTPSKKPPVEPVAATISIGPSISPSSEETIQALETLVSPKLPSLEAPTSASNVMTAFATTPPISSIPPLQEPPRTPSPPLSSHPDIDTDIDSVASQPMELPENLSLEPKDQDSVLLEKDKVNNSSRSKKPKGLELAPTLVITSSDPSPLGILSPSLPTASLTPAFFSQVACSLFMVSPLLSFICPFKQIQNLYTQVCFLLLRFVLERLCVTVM
Procedure, shortened: as §1

[7] = molecular target: T4, ETV2 (Homo sapiens, UniProt O00321 1-342); details: protein: recombinant; tags: N-terminal GST; dsDNA, one strand shown
T4 sequence: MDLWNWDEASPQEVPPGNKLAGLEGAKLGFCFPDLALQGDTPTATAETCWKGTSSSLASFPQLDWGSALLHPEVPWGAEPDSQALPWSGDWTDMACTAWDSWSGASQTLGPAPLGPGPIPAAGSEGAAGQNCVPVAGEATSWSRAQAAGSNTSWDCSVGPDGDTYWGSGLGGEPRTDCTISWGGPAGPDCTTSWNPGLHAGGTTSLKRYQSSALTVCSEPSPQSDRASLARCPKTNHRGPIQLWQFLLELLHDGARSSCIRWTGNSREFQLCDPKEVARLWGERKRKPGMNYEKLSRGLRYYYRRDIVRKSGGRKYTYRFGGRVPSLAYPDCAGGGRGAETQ
Procedure, shortened: as §1

[8] = molecular target: T5, ELF3 (Homo sapiens, UniProt P78545 1-371); details: protein: recombinant; tags: N-terminal GST; dsDNA, one strand shown
T5 sequence: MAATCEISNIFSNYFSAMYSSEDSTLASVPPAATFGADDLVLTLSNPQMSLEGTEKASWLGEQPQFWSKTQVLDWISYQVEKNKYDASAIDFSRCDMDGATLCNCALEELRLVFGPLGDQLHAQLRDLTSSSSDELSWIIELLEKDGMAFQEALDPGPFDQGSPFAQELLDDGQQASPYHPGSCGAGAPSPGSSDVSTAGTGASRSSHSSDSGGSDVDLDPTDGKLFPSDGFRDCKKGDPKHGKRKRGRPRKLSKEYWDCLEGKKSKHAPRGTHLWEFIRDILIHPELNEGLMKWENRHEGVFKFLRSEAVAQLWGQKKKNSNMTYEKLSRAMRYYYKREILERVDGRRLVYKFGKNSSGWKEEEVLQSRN
Procedure, shortened: as §1

[9] = molecular target: CRX (Homo sapiens, UniProt O43186 1-299); details: protein: recombinant; tags: N-terminal GST; dsDNA, one strand shown
Procedure, shortened: as §1

[10] = molecular target: ETV1 (Homo sapiens, UniProt P50549 1-477); details: protein: recombinant; tags: N-terminal GST; dsDNA, one strand shown
Procedure, shortened: as §1

Chain of ELF4 (Q99607 whole entry): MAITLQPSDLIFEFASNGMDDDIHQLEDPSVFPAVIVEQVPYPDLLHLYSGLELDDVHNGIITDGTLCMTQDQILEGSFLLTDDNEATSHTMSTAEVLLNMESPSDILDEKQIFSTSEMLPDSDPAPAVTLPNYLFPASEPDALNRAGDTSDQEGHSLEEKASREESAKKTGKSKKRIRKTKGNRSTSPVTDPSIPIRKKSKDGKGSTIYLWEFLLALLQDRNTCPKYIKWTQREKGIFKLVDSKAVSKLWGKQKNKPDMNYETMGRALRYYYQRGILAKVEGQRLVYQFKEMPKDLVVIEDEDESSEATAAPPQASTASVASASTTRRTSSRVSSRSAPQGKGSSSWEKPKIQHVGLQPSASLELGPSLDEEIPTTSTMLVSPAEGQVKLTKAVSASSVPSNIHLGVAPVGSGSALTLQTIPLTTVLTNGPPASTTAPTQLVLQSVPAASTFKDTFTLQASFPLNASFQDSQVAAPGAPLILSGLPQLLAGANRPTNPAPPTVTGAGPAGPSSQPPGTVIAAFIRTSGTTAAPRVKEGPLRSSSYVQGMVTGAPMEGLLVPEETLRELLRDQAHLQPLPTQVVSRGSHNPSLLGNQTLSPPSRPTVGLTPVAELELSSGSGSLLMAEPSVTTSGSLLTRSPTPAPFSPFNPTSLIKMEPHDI
Chain of CRX (O43186 whole entry): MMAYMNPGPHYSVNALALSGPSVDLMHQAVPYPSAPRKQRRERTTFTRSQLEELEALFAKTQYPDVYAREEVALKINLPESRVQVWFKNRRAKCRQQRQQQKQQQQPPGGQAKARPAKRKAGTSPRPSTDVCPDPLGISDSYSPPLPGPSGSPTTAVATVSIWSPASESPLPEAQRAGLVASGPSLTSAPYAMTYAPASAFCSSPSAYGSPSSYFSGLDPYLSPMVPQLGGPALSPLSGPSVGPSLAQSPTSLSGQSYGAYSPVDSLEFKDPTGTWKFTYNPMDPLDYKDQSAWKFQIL
Chain of ETV5 (P41161 whole entry): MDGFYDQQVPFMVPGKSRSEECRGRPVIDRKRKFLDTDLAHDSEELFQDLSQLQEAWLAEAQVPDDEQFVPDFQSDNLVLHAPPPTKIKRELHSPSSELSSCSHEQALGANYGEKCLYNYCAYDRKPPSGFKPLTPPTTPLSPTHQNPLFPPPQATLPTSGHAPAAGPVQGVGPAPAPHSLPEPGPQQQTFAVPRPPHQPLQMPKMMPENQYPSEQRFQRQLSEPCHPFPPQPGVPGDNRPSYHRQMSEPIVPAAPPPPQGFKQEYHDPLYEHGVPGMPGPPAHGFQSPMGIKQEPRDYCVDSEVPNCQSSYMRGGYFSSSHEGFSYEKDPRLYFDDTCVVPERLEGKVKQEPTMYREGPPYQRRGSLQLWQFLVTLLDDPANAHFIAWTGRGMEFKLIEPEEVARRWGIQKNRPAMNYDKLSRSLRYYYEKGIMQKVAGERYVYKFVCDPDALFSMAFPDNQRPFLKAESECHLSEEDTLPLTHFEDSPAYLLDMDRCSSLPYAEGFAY
Chain of HSF1 (Q00613 whole entry): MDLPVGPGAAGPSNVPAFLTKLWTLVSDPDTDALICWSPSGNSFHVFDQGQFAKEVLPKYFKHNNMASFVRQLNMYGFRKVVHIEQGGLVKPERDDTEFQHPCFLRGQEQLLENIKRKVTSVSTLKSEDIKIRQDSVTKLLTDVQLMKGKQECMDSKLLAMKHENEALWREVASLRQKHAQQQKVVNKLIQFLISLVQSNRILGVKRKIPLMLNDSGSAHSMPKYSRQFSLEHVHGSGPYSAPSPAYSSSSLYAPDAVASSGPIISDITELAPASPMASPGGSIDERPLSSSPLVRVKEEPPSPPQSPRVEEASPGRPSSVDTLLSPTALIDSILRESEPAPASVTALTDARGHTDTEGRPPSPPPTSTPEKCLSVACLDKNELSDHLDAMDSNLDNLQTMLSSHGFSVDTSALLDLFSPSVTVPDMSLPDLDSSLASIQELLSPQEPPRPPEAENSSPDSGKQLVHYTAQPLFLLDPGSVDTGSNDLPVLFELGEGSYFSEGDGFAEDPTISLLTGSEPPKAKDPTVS
Chain of ETV1 (P50549 whole entry): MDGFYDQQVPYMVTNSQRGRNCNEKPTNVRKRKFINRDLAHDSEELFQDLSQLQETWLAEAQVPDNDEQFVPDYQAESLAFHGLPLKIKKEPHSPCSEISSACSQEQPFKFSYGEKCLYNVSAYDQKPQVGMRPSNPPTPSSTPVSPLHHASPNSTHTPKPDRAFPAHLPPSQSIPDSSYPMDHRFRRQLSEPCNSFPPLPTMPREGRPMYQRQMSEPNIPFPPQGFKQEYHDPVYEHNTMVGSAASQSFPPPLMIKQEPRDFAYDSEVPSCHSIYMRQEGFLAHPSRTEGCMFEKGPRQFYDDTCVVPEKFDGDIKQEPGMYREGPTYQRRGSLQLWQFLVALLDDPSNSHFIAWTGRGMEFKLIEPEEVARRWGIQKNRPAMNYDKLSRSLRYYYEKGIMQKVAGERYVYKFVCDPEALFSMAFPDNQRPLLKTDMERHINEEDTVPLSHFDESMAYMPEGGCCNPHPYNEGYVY

ATTGGG
binding signal [1]: 1.13 fold enrichment (6-mer frequency, TF over GST control) | binding signal [2]: 1.26 fold enrichment (6-mer frequency, TF over GST control) | binding signal [3]: 1.06 fold enrichment (6-mer frequency, TF over GST control) | binding signal [4]: 1.26 fold enrichment (6-mer frequency, TF over GST control) | binding signal [5]: 1.19 fold enrichment (6-mer frequency, TF over GST control) | binding signal [6]: 1.18 fold enrichment (6-mer frequency, TF over GST control) | binding signal [7]: 1.13 fold enrichment (6-mer frequency, TF over GST control) | binding signal [8]: 1.22 fold enrichment (6-mer frequency, TF over GST control) | binding signal [9]: 1.22 fold enrichment (6-mer frequency, TF over GST control) | binding signal [10]: 1.2 fold enrichment (6-mer frequency, TF over GST control)
